Measurements: the supplement of paper PMC13380429
Unmarked numbers belong to inactive results.

test system: Vero E6 infected with SARS-CoV-2; assay: SARS-CoV-2 infection rate relative to infected DMSO; higher = more infection, active = 60 or less; details: 24 h

Q: How did the SARS-CoV-2 infection rate turn out when O=C1c2c(O)ccc(O)c2C(=O)c2c(NCCNCCO)ccc(NCCNCCO)c21 [mitoxantrone] (0.833333 µM) was run?
A: 108%

Q: CN1CCN(CCCN2c3ccccc3Sc3ccc(S(=O)(=O)N(C)C)cc32)CC1 [thioproperazine] (10 µM) was tested. Which SARS-CoV-2 infection rate did it give?
A: 102%

Q: How did the SARS-CoV-2 infection rate turn out when O=C(COc1ccc(Cl)cc1)N1CCN(Cc2ccc3c(c2)OCO3)CC1 [fipexide] (10 µM) was run?
A: 112%

Q: With O=C(O)[C@]1(Cc2cccc(Nc3nccs3)n2)CC[C@@H](Oc2cccc(Cl)c2F)CC1 (0.833333 µM) as the molecule, how does the SARS-CoV-2 infection rate read?
A: 106%

Q: For C[C@@H](N)[C@H]1CC[C@H](C(=O)Nc2ccncc2)CC1 (10 µM), which SARS-CoV-2 infection rate is on record?
A: 106%

Q: How did the SARS-CoV-2 infection rate turn out when NC(=O)OCC(O)COc1ccc(Cl)cc1 (stereo not given) [chlorphensin-carbamate] (10 µM) was run?
A: 112%

Q: For CCC(=O)O[C@@H]1CC(=O)O[C@H](C)C/C=C/C=C/[C@H](O)[C@H](C)C[C@H](CC=O)[C@H](O[C@@H]2O[C@H](C)[C@@H](O[C@H]3C[C@@](C)(O)[C@@H](OC(=O)CC)[C@H](C)O3)[C@H](N(C)C)[C@H]2O)[C@H]1OC [midecamycin] (10 µM), which SARS-CoV-2 infection rate is on record?
A: 102%

Q: For CCCCCCCCCCCCCCCCCCCCCCCCCCCCO [1-octacosanol] (10 µM), which SARS-CoV-2 infection rate is on record?
A: 100%

Q: CS(=O)(=O)Nc1ccc(-c2coc3cc(OCc4cccc(C(=O)O)c4)ccc3c2=O)cc1 (10 µM) was tested. Which SARS-CoV-2 infection rate did it give?
A: 97%

Q: For O=C(NOCCO)c1ccc2cncn2c1Nc1ccc(I)cc1F (0.833333 µM), which SARS-CoV-2 infection rate is on record?
A: 121%

Q: Which SARS-CoV-2 infection rate does the source give for O=C(O[C@@H]1Cc2c(O)cc(O)cc2O[C@@H]1c1ccc(O)c(O)c1)c1cc(O)c(O)c(O)c1 [epicatechin-gallate-(-)] (10 µM) here?
A: 100%

Q: How did the SARS-CoV-2 infection rate turn out when CC[N+](C)(CC)CCOC(=O)C(O)(c1ccccc1)C1CCCCC1 (stereo not given) [oxyphenonium] (10 µM) was run?
A: 102%

Q: Which SARS-CoV-2 infection rate does the source give for CCc1cc2c(cc1N1CCC(N3CCOCC3)CC1)C(C)(C)c1[nH]c3cc(C#N)ccc3c1C2=O [alectinib] (10 µM) here?
A: 106%

Q: CN(C)C(=O)c1cc2cnc(Nc3ccc(N4CCNCC4)cn3)nc2n1C1CCCC1 [ribociclib] (10 µM) was tested. Which SARS-CoV-2 infection rate did it give?
A: 113%

Q: With Nc1ncn([C@@H]2O[C@H](CO)[C@@H](O)[C@H]2O)c(=O)n1 [azacitidine] (0.833333 µM) as the molecule, how does the SARS-CoV-2 infection rate read?
A: 100%

Q: For NS(=O)(=O)c1cc(C2(O)NC(=O)c3ccccc32)ccc1Cl (stereo not given) [chlorthalidone] (10 µM), which SARS-CoV-2 infection rate is on record?
A: 78.5%

Q: Which SARS-CoV-2 infection rate does the source give for COc1cc(OC2CCN(C)CC2)ccc1Nc1ncc2c(n1)n(C1CCCC1)c(=O)n2C (0.833333 µM) here?
A: 98%

Q: With CN(C)CCOC(c1ccccc1)c1ccccc1.Cn1c(=O)c2[nH]c(Cl)nc2n(C)c1=O [dimenhydrinate] (10 µM) as the molecule, how does the SARS-CoV-2 infection rate read?
A: 110%

Q: CC1=C(/C=C/C(C)=C/C=C/C(C)=C/C(=O)Nc2ccc(O)cc2)C(C)(C)CCC1 [fenretinide] (10 µM) was tested. Which SARS-CoV-2 infection rate did it give?
A: 116%

Q: With C#Cc1cccc(Nc2ncnc3cc4c(cc23)OCCOCCOCCO4)c1 [icotinib] (0.833333 µM) as the molecule, how does the SARS-CoV-2 infection rate read?
A: 117%

Q: Which SARS-CoV-2 infection rate does the source give for N#CC[C@@H](C1CCCC1)n1cc(-c2ncnc3[nH]ccc23)cn1 [ruxolitinib-(S)] (10 µM) here?
A: 105%

Q: How did the SARS-CoV-2 infection rate turn out when CCN(CC)CC1CCCCN1CC(=O)N1c2ccccc2C(=O)Nc2cccnc21 (stereo not given) [otenzepad] (10 µM) was run?
A: 94.5%

Q: With O=C1CC2(CCCC2)CC(=O)N1CCNC[C@H]1COc2ccccc2O1 (10 µM) as the molecule, how does the SARS-CoV-2 infection rate read?
A: 113%

Q: Which SARS-CoV-2 infection rate does the source give for O=C(Nc1c[nH]nc1-c1nc2ccc(CN3CCOCC3)cc2[nH]1)NC1CC1 (0.833333 µM) here?
A: 118%

Q: With CC(=O)N1CCC(C(=O)N(CCCN2CCC(Cc3ccc(C(N)=O)cc3)CC2)c2ccc(C)c(Cl)c2)CC1 (10 µM) as the molecule, how does the SARS-CoV-2 infection rate read?
A: 107%

Q: How did the SARS-CoV-2 infection rate turn out when CCCC(=O)O[C@]1(C(=O)CCl)[C@@H](C)C[C@H]2[C@@H]3CCC4=CC(=O)C=C[C@]4(C)[C@@]3(F)C(=O)C[C@@]21C [clobetasone-butyrate] (10 µM) was run?
A: 96%

Q: With CC(NC(C)(C)C)C(=O)c1cccc(Cl)c1 (stereo not given) [bupropion] (10 µM) as the molecule, how does the SARS-CoV-2 infection rate read?
A: 96.5%

Q: With O=c1n(CC2CO2)c(=O)n(CC2CO2)c(=O)n1CC1CO1 (stereo not given) [teroxirone] (10 µM) as the molecule, how does the SARS-CoV-2 infection rate read?
A: 115%

Q: Which SARS-CoV-2 infection rate does the source give for CN(C(=O)Cc1ccccc1)[C@H](CN1CCCC1)c1ccccc1 (10 µM) here?
A: 102%

Q: CO/N=C(\C(=O)N[C@@H]1C(=O)N2C(C(=O)OCOC(=O)C(C)(C)C)=C(C)CS[C@H]12)c1csc(N)n1 [cefetamet-pivoxil] (10 µM) was tested. Which SARS-CoV-2 infection rate did it give?
A: 96.5%

Q: With NC[C@H]1O[C@H](O[C@H]2[C@H](O)[C@@H](O[C@H]3O[C@H](CO)[C@@H](O)[C@H](N)[C@H]3O)[C@H](N)C[C@@H]2N)[C@H](N)[C@@H](O)[C@@H]1O [bekanamycin] (10 µM) as the molecule, how does the SARS-CoV-2 infection rate read?
A: 103%

Q: Which SARS-CoV-2 infection rate does the source give for COc1cc(F)c(C(C)C)cc1-c1ccc(C(F)(F)F)cc1CN1C(=O)O[C@H](c2cc(C(F)(F)F)cc(C(F)(F)F)c2)[C@@H]1C [anacetrapib] (10 µM) here?
A: 106%

Q: For N=C1NC(=O)/C(=C/c2ccc(O)cc2)S1 [mirin] (10 µM), which SARS-CoV-2 infection rate is on record?
A: 112%

Q: Which SARS-CoV-2 infection rate does the source give for CC(c1cc2ccccc2s1)N(O)C(N)=O (stereo not given) [zileuton] (10 µM) here?
A: 98.5%

Q: How did the SARS-CoV-2 infection rate turn out when COc1cc(OC)c(C(=O)CCCN2CCCC2)c(OC)c1 [buflomedil] (10 µM) was run?
A: 102%

Q: For CCN[C@H]1C[C@H](C)S(=O)(=O)c2sc(S(N)(=O)=O)cc21 [dorzolamide] (10 µM), which SARS-CoV-2 infection rate is on record?
A: 100%

Q: N=C(N)NC(=O)c1nc(Cl)c(N)nc1N [amiloride] (10 µM) was tested. Which SARS-CoV-2 infection rate did it give?
A: 98%

Q: How did the SARS-CoV-2 infection rate turn out when N=C(C[C@@H](O)COc1ccccc1-c1ccccc1)N1CCCCC1 (10 µM) was run?
A: 104%

Q: For CC(=O)O[C@H]1CC[C@@]2(C)C(=CC[C@@H]3[C@@H]2CC[C@]2(C)C(c4cccnc4)=CC[C@@H]32)C1 [abiraterone-acetate] (10 µM), which SARS-CoV-2 infection rate is on record?
A: 112%

Q: How did the SARS-CoV-2 infection rate turn out when COc1cc2c(Oc3ccc4[nH]c(C)cc4c3F)ccnc2cc1OCC1(N)CC1 [anlotinib] (10 µM) was run?
A: 100%
